# Assay results from publication PMC7862700, “An all-to-all approach to the identification of sequence-specific readers for epigenetic DNA modifications on cytosine”.
# Assays:
# Test in all cases: DAPPL (digital affinity profiling via proximity ligation, sequencing); 10 mM Tris-HCl pH 7.5, 50 mM NaCl, 1 mM DTT, 4% glycerol, room temperature, 30 min; GST-TFs on glutathione beads, 16-mer random dsDNA library, 0.1% formaldehyde crosslink after washing; high values mean tight binding
# [1] = biological target: T1, FEV (Homo sapiens, UniProt Q99581 1-238); details: protein: recombinant; tags: N-terminal GST; dsDNA, one strand shown
# T1 sequence: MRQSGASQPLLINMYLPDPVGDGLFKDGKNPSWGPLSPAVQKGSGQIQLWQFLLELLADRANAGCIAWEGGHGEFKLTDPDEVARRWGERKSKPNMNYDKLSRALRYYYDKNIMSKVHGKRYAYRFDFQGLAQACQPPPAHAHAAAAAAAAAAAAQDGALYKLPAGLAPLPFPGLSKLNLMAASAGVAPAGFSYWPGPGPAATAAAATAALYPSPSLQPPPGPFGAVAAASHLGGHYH
# In short: (§1)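 After expression in yeast as GST fusions, human transcription factors were bound to glutathione beads, DNA-barcoded and mixed with a tag-only sample. The pools were incubated with 200 nmole of a 16-mer random double-stranded DNA library in Tris/NaCl/DTT/glycerol buffer (30 min, room temperature), washed and crosslinked with 0.1% formaldehyde. Proximity ligation with BsaI/T4 ligase ran for 1 h at 37 °C, before PCR amplification and sequencing on an Illumina NextSeq500. Binding signal is a hexamer's read frequency for a factor divided by its frequency for the tag-only sample.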
# [2] = biological target: ETV5 (Homo sapiens, UniProt P41161 1-510); details: protein: recombinant; tags: N-terminal GST; dsDNA, one strand shown
# In short: as §1
# [3] = biological target: HSF1 (Homo sapiens, UniProt Q00613 1-529); details: protein: recombinant; tags: N-terminal GST; chain copies: 3; dsDNA, one strand shown
# In short: as §1
# [4] = biological target: T2, SPIC (Homo sapiens, UniProt Q8N5J4 1-248); details: protein: recombinant; tags: N-terminal GST; dsDNA, one strand shown
# T2 sequence: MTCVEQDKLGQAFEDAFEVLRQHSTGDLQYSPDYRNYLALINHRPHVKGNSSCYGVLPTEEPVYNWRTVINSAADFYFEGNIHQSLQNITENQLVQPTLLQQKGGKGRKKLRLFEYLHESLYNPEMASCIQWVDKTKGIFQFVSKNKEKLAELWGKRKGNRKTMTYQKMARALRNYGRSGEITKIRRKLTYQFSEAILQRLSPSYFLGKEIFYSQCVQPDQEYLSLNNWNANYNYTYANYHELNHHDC
# In short: as §1
# [5] = biological target: ELF4 (Homo sapiens, UniProt Q99607 1-663); details: protein: recombinant; tags: N-terminal GST; dsDNA, one strand shown
# In short: as §1
# [6] = biological target: T3, ELK4 (Homo sapiens, UniProt P28324-2 1-405); details: protein: recombinant; tags: N-terminal GST; dsDNA, one strand shown
# T3 sequence: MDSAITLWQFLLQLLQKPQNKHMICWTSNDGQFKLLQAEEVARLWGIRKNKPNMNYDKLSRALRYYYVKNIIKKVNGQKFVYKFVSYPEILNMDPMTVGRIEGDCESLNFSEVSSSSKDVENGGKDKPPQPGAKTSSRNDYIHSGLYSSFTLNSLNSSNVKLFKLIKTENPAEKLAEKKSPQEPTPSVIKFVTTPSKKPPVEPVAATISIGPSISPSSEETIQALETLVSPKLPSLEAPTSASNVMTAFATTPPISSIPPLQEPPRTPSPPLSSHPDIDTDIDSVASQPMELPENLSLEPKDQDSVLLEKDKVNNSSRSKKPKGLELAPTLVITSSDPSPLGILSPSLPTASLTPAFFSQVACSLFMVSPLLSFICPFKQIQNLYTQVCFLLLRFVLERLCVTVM
# In short: as §1
# [7] = biological target: T4, ETV2 (Homo sapiens, UniProt O00321 1-342); details: protein: recombinant; tags: N-terminal GST; dsDNA, one strand shown
# T4 sequence: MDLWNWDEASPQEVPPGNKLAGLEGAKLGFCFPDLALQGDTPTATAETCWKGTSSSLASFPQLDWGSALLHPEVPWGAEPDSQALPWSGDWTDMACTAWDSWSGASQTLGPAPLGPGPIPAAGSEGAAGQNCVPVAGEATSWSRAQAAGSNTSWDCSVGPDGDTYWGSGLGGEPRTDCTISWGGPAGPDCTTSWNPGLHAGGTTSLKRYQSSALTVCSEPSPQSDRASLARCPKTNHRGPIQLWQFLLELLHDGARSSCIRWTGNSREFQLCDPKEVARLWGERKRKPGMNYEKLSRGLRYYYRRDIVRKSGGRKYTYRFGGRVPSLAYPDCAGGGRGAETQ
# In short: as §1
# [8] = biological target: T5, ELF3 (Homo sapiens, UniProt P78545 1-371); details: protein: recombinant; tags: N-terminal GST; dsDNA, one strand shown
# T5 sequence: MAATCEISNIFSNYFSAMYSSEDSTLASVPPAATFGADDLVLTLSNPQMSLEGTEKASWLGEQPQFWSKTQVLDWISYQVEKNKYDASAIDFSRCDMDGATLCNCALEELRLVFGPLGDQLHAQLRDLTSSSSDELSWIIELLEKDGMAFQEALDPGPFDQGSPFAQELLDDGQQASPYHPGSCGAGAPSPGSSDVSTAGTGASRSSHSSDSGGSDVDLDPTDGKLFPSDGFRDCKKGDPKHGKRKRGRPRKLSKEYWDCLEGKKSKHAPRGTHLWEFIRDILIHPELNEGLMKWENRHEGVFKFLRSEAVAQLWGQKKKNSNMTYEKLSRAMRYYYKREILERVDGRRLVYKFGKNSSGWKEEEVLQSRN
# In short: as §1
# [9] = biological target: CRX (Homo sapiens, UniProt O43186 1-299); details: protein: recombinant; tags: N-terminal GST; dsDNA, one strand shown
# In short: as §1
# [10] = biological target: ETV1 (Homo sapiens, UniProt P50549 1-477); details: protein: recombinant; tags: N-terminal GST; dsDNA, one strand shown
# In short: as §1
# [11] = biological target: T6, ERF (Homo sapiens, UniProt P50548 1-548); details: protein: recombinant; tags: N-terminal GST; dsDNA, one strand shown
# T6 sequence: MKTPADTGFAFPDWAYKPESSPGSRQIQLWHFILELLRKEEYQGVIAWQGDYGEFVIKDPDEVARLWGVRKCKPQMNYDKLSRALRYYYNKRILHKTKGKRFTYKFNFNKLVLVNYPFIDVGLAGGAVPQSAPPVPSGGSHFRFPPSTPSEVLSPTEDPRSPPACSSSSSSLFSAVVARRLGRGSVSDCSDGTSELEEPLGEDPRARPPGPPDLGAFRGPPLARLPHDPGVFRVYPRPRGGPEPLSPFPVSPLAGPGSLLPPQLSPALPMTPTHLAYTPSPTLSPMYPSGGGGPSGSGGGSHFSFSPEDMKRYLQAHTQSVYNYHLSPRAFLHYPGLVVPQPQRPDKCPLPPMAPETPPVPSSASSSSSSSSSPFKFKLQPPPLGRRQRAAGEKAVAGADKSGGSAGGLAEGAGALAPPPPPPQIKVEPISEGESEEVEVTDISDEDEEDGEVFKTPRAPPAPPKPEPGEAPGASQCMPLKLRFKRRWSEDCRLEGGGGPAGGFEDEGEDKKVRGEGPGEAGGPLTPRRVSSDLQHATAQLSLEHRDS
# In short: as §1
# [12] = biological target: T7, ETV3L (Homo sapiens, UniProt Q6ZN32 1-361); details: protein: recombinant; tags: N-terminal GST; dsDNA, one strand shown
# T7 sequence: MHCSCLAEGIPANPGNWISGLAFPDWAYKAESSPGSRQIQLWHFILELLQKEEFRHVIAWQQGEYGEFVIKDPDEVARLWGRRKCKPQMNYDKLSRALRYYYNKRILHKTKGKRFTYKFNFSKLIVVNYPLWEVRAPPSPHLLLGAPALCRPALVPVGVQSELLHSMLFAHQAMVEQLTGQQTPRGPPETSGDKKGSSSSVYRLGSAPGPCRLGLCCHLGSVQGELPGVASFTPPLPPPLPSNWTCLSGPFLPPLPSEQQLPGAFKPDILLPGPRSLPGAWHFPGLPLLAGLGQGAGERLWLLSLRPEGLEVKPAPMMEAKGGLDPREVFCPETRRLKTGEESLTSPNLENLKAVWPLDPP
# In short: as §1
# [13] = biological target: T8, ETS2 (Homo sapiens, UniProt P15036 1-469); details: protein: recombinant; tags: N-terminal GST; dsDNA, one strand shown
# T8 sequence: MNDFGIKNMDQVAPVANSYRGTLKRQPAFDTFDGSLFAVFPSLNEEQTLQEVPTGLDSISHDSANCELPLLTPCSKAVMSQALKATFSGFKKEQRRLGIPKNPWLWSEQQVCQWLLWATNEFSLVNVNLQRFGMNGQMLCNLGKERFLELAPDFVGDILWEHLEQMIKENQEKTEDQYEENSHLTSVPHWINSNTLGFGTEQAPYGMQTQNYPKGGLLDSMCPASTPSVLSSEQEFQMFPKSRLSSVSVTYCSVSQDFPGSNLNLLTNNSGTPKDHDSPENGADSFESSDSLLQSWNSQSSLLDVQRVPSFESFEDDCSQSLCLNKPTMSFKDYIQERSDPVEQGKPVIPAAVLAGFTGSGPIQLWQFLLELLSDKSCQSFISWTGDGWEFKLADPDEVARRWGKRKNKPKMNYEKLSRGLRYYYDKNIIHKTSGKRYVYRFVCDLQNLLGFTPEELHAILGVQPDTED
# In short: as §1
# [14] = biological target: T9, SPDEF (Homo sapiens, UniProt O95238 1-335); details: protein: recombinant; tags: N-terminal GST; dsDNA, one strand shown
# T9 sequence: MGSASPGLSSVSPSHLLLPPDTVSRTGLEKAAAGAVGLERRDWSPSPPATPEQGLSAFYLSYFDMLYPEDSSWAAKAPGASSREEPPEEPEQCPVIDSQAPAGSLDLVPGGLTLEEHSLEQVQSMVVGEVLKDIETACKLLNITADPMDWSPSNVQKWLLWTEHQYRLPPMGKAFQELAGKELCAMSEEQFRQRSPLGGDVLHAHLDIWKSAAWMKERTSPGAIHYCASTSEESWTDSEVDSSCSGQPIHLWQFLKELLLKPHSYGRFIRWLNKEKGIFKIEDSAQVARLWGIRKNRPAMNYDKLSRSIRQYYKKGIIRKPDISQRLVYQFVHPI
# In short: as §1
# [15] = biological target: T10, ETV7 (Homo sapiens, UniProt Q9Y603 1-341); details: protein: recombinant; tags: N-terminal GST; dsDNA, one strand shown
# T10 sequence: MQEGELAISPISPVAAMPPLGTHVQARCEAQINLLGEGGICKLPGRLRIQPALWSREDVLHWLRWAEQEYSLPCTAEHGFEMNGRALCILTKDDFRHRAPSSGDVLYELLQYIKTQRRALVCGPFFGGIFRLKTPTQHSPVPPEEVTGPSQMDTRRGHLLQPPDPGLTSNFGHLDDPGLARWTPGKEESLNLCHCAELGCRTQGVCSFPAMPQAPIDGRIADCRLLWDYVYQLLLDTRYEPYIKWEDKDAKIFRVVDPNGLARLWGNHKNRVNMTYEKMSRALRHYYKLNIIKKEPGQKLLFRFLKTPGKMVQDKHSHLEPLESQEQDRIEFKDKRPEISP
# In short: as §1
# [16] = biological target: T11, ELF5 (Homo sapiens, UniProt Q9UKW6-2 1-255); details: protein: recombinant; tags: N-terminal GST; dsDNA, one strand shown
# T11 sequence: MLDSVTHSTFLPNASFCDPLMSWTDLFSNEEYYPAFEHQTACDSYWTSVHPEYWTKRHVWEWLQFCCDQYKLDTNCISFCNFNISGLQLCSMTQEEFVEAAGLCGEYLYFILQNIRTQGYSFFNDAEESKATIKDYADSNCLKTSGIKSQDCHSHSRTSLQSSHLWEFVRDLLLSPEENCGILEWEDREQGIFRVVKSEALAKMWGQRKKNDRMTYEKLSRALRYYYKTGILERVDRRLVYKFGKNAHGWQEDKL
# In short: as §1
# [17] = biological target: T12, ETV3 (Homo sapiens, UniProt P41162-2 1-143); details: protein: recombinant; tags: N-terminal GST; dsDNA, one strand shown
# T12 sequence: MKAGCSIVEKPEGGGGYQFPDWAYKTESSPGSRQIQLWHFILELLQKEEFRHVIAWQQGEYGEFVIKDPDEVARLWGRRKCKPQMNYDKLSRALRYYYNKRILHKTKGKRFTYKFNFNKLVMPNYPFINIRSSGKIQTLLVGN
# In short: as §1
# [18] = biological target: ETV6 (Homo sapiens, UniProt P41212 1-452); details: protein: recombinant; tags: N-terminal GST; dsDNA, one strand shown
# In short: as §1
# Sequence of ETV1 (P50549 whole entry): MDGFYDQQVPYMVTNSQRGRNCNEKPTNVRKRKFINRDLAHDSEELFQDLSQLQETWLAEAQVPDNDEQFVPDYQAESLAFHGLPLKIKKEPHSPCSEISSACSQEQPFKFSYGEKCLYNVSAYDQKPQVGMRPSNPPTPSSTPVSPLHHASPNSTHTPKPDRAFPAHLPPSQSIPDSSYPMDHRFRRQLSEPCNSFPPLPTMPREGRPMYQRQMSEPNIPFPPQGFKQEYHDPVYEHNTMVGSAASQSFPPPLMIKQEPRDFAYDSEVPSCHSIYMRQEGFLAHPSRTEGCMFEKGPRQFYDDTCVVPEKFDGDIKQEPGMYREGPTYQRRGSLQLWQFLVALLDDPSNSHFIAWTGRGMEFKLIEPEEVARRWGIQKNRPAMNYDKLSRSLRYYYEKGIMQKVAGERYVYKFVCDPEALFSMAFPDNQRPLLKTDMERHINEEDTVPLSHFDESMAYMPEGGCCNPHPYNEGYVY
# Sequence of CRX (O43186 whole entry): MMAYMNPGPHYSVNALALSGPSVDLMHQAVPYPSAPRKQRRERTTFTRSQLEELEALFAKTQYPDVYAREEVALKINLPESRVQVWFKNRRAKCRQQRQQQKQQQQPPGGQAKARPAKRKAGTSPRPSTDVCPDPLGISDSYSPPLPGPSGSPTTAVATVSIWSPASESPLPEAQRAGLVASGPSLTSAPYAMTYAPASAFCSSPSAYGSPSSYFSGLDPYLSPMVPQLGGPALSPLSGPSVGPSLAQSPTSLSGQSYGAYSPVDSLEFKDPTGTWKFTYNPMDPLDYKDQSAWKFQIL
# Sequence of HSF1 (Q00613 whole entry): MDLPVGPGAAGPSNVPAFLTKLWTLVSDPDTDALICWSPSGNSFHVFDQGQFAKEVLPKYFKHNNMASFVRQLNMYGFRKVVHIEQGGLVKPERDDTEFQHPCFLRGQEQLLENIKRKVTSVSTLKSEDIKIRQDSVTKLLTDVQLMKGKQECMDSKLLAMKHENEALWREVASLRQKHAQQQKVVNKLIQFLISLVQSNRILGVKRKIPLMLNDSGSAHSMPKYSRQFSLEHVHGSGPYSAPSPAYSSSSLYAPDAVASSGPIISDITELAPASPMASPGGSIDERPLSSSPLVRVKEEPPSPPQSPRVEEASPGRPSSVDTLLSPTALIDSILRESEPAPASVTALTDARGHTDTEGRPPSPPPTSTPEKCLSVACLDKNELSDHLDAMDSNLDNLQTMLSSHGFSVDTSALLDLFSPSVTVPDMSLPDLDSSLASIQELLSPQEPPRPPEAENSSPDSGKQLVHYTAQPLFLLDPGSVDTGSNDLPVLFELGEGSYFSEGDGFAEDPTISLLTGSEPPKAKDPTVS
# Sequence of ELF4 (Q99607 whole entry): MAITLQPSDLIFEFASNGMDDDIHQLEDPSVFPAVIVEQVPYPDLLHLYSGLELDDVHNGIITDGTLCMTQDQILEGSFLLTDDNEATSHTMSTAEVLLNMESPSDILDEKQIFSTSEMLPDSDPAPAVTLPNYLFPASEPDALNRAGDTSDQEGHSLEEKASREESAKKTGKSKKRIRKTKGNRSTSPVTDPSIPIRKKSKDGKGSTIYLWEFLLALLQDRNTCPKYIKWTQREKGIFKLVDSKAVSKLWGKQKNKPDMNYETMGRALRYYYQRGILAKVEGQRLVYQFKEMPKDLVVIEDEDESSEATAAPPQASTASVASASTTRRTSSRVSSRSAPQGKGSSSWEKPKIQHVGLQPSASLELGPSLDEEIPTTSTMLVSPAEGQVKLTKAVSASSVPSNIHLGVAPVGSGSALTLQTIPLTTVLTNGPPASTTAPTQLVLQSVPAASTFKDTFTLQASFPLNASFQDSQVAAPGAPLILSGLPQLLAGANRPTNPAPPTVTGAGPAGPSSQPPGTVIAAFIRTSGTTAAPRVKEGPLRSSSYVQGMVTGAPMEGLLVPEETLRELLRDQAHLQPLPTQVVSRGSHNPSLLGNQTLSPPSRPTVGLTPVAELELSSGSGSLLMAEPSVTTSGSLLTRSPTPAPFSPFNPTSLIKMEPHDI
# Sequence of ETV6 (P41212 whole entry): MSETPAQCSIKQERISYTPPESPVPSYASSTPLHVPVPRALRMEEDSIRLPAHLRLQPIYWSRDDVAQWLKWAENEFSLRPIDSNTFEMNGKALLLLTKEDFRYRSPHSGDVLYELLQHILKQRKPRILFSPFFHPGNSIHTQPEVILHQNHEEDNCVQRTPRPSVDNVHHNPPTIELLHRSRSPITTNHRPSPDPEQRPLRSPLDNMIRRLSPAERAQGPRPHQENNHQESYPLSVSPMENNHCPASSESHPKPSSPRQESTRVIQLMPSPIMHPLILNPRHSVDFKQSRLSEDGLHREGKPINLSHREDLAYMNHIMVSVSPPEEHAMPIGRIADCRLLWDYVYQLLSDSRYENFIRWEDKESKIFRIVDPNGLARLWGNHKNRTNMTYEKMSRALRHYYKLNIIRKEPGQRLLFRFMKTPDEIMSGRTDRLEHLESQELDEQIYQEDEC
# Sequence of ETV5 (P41161 whole entry): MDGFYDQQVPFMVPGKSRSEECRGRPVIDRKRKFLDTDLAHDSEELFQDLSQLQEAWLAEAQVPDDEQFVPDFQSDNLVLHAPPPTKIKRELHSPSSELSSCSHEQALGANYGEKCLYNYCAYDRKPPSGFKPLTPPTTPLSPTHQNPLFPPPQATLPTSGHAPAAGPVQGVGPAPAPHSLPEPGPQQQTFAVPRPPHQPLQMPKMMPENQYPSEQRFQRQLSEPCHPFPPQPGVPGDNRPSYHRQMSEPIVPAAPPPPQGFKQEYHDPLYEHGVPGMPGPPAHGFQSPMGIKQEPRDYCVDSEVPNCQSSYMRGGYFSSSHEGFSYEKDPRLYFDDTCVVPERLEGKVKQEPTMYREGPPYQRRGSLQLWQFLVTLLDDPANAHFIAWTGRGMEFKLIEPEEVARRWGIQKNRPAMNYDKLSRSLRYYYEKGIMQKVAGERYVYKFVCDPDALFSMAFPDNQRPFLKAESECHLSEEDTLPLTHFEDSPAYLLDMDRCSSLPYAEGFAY
sequence,measurement,setting,value
ATCTCC,binding signal,[1],"1.5 fold enrichment (6-mer frequency, TF over GST control)"
same,binding signal,[2],"1.48 fold enrichment (6-mer frequency, TF over GST control)"
same,binding signal,[3],"1.67 fold enrichment (6-mer frequency, TF over GST control)"
same,binding signal,[4],"1.49 fold enrichment (6-mer frequency, TF over GST control)"
same,binding signal,[5],"1.57 fold enrichment (6-mer frequency, TF over GST control)"
same,binding signal,[6],"1.47 fold enrichment (6-mer frequency, TF over GST control)"
same,binding signal,[7],"1.48 fold enrichment (6-mer frequency, TF over GST control)"
same,binding signal,[8],"1.3 fold enrichment (6-mer frequency, TF over GST control)"
same,binding signal,[9],"2.01 fold enrichment (6-mer frequency, TF over GST control)"
same,binding signal,[10],"1.57 fold enrichment (6-mer frequency, TF over GST control)"
same,binding signal,[11],"1.47 fold enrichment (6-mer frequency, TF over GST control)"
same,binding signal,[12],"1.46 fold enrichment (6-mer frequency, TF over GST control)"
same,binding signal,[13],"1.5 fold enrichment (6-mer frequency, TF over GST control)"
same,binding signal,[14],"1.68 fold enrichment (6-mer frequency, TF over GST control)"
same,binding signal,[15],"1.31 fold enrichment (6-mer frequency, TF over GST control)"
same,binding signal,[16],"1.53 fold enrichment (6-mer frequency, TF over GST control)"
same,binding signal,[17],"1.44 fold enrichment (6-mer frequency, TF over GST control)"
same,binding signal,[18],"1.51 fold enrichment (6-mer frequency, TF over GST control)"
